Experimental data reported in PubChem BioAssay (NCATS).
Results filed as inconclusive are left out. Calls of active or inactive are those of the source. Calls follow the shape of the dose curve; as a rule, active = well fitted curve in the direction sought with a large enough effect; inconclusive = small, poorly fitted or top-dose-only effect, or another doubt; inactive = no such curve, though single readings can be large; an effect the other way counts as inactive or inconclusive.

How the values were obtained:
[1] = target: Glutathione peroxidase 1 (Homo sapiens) (UniProt P07203); assay: Primary qHTS Assay for Inhibitors of Recombinant Selenoprotein Glutathione Peroxidase 1 (GPX1) (AID 1845191); also: nearly all actives have a fitted effect of over 65% in size; as to activity, negative = inhibition: % is scaled to controls: 0 for no effect and ±100 for the full control effect
Outline: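 Recombinant GPX1 (10 nM final) was preincubated with compound for 30 min at room temperature, then reacted with 1 mM GSH, 0.5 mM CHP, 0.5 mM NADPH and 100 nM glutathione reductase; NADPH fluorescence (340/450 nm) was read at 0 and 15 min.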

[2] = target: Luciferin 4-monooxygenase (Photinus pyralis) (UniProt P08659); assay: Primary firefly luciferase (FLuc) qHTS assay for identification of artifact compounds. (AID 1845220); also: nearly all actives have a fitted effect of over 60% in size;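 as to activity change, negative = inhibition: series mostly up to about 54 µM; plate controls were DMSO vehicle for no effect and no enzyme for full effect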
Outline: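 Reaction readout was CCD-imaged luminescence, taken 5 min after adding 10 nM purified firefly enzyme to compound-treated wells holding 10 uM luciferin and ATP in pH 7.6 buffer.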

[3] = Primary fluorescence-based thiol-reactive (MSTI) qHTS assay for identification of artifact compounds. (AID 1845221); also: nearly all actives have a fitted effect of over 65% in size; also: potency is read from the fitted curve at half-maximal effect;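 as to activity change, negative = thiol reactive: series mostly up to about 54 µM; thiol-reactive compounds lower the probe fluorescence signal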
Outline: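 MSTI probe at 4 uM final in 2% DMSO/PBS pH 7.4; compounds, 1 h at room temperature in dark. Fluorescence Ex/Em 525/598 nm, normalised to Acetyl-MSTI and MSTI, fitted to 4-parameter Hill.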

[4] = test system: Nanoluciferase (engineered Oplophorus gracilirostris luciferase); assay: Primary Nanoluciferase (NLuc) qHTS assay for identification of artifact compounds. (AID 1845222);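 also: NLuc secreted into diluted conditioned medium of S16 cells; series mostly up to about 54 µM; 0% = DMSO and -100% = no enzyme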
Outline: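 Concentration-response data were obtained by luminescence after 5 min with Nano-Glo substrate at 1:100. The enzyme was diluted S16 NLuc-expressing cell medium, preincubated with compound for 15 min at RT. Curves were fitted with a 4-parameter Hill model.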

[5] = Primary redox qHTS assay for identification of artifact compounds. (AID 1845223);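 also: 0% = DMSO and 100% = reference compound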
Outline: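 Amplex Red (25 uM) and HRP (250 mU/mL) in HBSS, with compounds for 15 min, then 250 uM DTT for 30 min, room temperature, dark. Fluorescence 525/598 nm read; normalized to DMSO and 10 uM DA3003; Hill fit.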

[6] = target: Phospholipid hydroperoxide glutathione peroxidase GPX4 (Homo sapiens) (UniProt P36969); assay: Primary qHTS Assay for Inhibitors of Recombinant Selenoprotein Glutathione Peroxidase 4 (GPX4) (AID 1845192); also: series mostly up to about 50 µM; % is scaled to controls: 0 for no effect and ±100 for the full control effect; nearly all actives have a fitted effect of over 65% in size
Outline: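 GR-coupled readout: 100 nM GR, 1 mM GSH, 0.5 mM NADPH; NADPH fluorescence (ex 340/em 450 nm) read at t=0 and after 15 min RT. GPX4 200 nM, preincubated 30 min with compound; substrate 0.5 mM CHP.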

Sequence of Phospholipid hydroperoxide glutathione peroxidase GPX4 (Homo sapiens) (P36969 whole entry, looked up): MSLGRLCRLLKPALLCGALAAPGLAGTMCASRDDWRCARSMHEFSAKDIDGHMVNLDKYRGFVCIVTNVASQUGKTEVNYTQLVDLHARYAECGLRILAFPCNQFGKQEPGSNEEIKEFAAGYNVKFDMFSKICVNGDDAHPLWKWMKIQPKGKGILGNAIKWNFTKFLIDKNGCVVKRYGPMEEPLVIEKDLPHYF
Sequence of Glutathione peroxidase 1 (Homo sapiens) (P07203 whole entry, looked up): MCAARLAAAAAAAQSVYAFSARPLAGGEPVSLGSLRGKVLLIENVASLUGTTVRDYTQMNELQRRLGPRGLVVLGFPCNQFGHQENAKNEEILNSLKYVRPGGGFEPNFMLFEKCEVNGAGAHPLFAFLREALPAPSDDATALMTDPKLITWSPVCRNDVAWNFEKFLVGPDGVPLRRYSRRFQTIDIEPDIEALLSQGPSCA

Cn1ncc(Cl)c1-c1cc(C(=O)NC(CN)Cc2ccc(F)c(F)c2)oc1Cl (configuration not stated)
inactive: Potency [1] | Potency [2] | Potency [3] | Potency [4] | Potency [5]

CCC(CC)C(c1ccc(Nc2nc3ccccc3s2)cc1)n1cncn1 (configuration not stated)
inactive: Potency [1] | Potency [2] | Potency [3] | Potency [4] | Potency [5]

C=C1/C(=C/C=C2\CCC[C@]3(C)[C@@H]([C@@H](C)OCCC(O)(CC)CC)CC[C@@H]23)C[C@@H](O)C[C@@H]1O
inactive: Potency [1] | Potency [2] | Potency [3] | Potency [4]

COc1c(C)cc(NC(=O)c2nn(Cc3ccc(F)cc3)c3c2CN(C(=O)c2ccc[nH]2)C[C@]3(C)C(N)=O)cc1C
inactive: Potency [1] | activity change, negative = inhibition [2] 2.65% [at 11.6 µM] | activity change, negative = thiol reactive [3] 108% [at 11.5 µM] | activity, negative = inhibition [4] 0.489% [at 11.6 µM] | redox activity (% of DA3003) [5] 7.9% [at 11.5 µM]

CC[C@@H]1C[C@]1(NC(=O)[C@@H]1C[C@@H]2CN1C(=O)[C@H](C(C)(C)C)NC(=O)OCC(C)(C)CCCCc1cccc3c1CN(C3)C(=O)O2)C(=O)NS(=O)(=O)C1CC1
inactive: Potency [1] | Potency [2] | Potency [3] | Potency [4] | Potency [5]

C=C(C)Cn1c(SCC(=O)c2cccs2)nc2sc3c(c2c1=O)CCCC3
inactive: Potency [1] | Potency [2] | Potency [3] | Potency [4] | Potency [5]

C=C1CC[C@@H]2[C@](C)(CO)[C@H](O)CC[C@@]2(C)[C@@H]1/C=C/C1=CCOC1=O
inactive: Potency [1] | Potency [2] | Potency [3] | Potency [4] | Potency [5]

O=C1COc2nccc(-c3ccccc3F)c2CN1Cc1cc(C(F)(F)F)cc(C(F)(F)F)c1
inactive: Potency [1] | Potency [2] | Potency [3] | Potency [4] | Potency [5]

CCCCCCCCC(=O)N[C@H](CN1CCCC1)[C@H](O)c1ccc2c(c1)OCCO2
inactive: Potency [1] | Potency [2] | Potency [3] | Potency [4] | Potency [5]

C=C1C(=O)OC2/C=C(\CO)CC/C=C(\C=O)C(O)C(OC(=O)C(C)CC)C12 (configuration not stated)
active: Potency [3] 14.7 µM
inactive: Potency [1] | Potency [2] | Potency [4] | Potency [5]

CC1(C)C2CCC(CO[C@@H]3O[C@H](CO[C@@H]4OC[C@](O)(CO)[C@H]4O)[C@@H](O)[C@H](O)[C@H]3O)C1C2 (some centres not stated)
inactive: Potency [1] | Potency [2] | Potency [3] | Potency [4] | Potency [5]

COc1cc(O)cc(OC2OC(CO)C(O)C(O)C2O)c1 (configuration not stated)
inactive: Potency [1] | Potency [2] | Potency [4] | Potency [5]
active: Potency [3] 9.47 µM

COc1cc(F)c(F)c(Nc2ccc(I)cc2F)c1NS(=O)(=O)C1(CC(O)CO)CC1 (configuration not stated)
inactive: Potency [6] | Potency [2] | Potency [3] | Potency [4]

Cc1ccc(C)c(-c2cc(C(F)(F)F)nn2-c2ccc(S(N)(=O)=O)cc2)c1
inactive: Potency [6] | Potency [2] | Potency [3] | Potency [4] | Potency [5]

Cc1cc(OCCCS(C)(=O)=O)cc(C)c1-c1cccc(COc2ccc3c(c2)OCC3CC(=O)O)c1 (configuration not stated)
inactive: Potency [6] | Potency [2] | Potency [3] | Potency [4] | Potency [5]

CC[C@H]1OC(=O)[C@H](C)[C@@H](O[C@H]2C[C@@](C)(OC)[C@@H](O)[C@H](C)O2)[C@H](C)[C@@H](O[C@H]2O[C@H](C)C[C@H](N(C)C)[C@H]2O)[C@](C)(O)C[C@@H](C)C(=O)[C@H](C)[C@@H](O)[C@]1(C)O
inactive: Potency [6] | Potency [2] | Potency [3] | Potency [4] | Potency [5]

Fc1ccc(N2CCCCC2)c(NC(=S)c2ccncc2)c1
inactive: Potency [6] | Potency [2] | Potency [3] | Potency [4]

CNC1CN(c2ccc3c(=O)c(C(=O)O)cn(-c4nccs4)c3n2)CC1OC (configuration not stated)
inactive: activity change, negative = inhibition [6] -2.33% [at 9.73 µM] | activity change, negative = inhibition [2] -6.28% [at 11.6 µM] | activity change, negative = thiol reactive [3] -3.65% [at 11.5 µM] | activity, negative = inhibition [4] -7.32% [at 11.6 µM] | redox activity (% of DA3003) [5] -6.95% [at 11.5 µM]

Cc1nc(NC(=O)N2CCCC2C(N)=O)sc1-c1ccnc(C(C)(C)C(F)(F)F)c1 (configuration not stated)
inactive: Potency [6] | Potency [2] | Potency [3] | Potency [4] | Potency [5]
